Assay outcomes (PubChem BioAssay)
Tau FP inhib = tau fibrillization inhibition (FP); P10636; K18 P301L tau heparin fibrillization, Alexa594 FP, 6 h; Potency, µM (highest dose often 57.7 µM), without a hit: at the highest dose activity, negative = inhibition, most hits filed as inhibitors; hit rate 0.39% among 280,000; AID 1468; further: nearly all actives have a fitted effect of over 55% in size
Target sequence (P10636 561-689 P618L limits assumed): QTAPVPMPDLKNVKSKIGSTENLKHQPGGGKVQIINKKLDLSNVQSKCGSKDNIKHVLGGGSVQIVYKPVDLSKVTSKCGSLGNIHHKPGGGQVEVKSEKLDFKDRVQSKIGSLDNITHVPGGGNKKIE
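Quantitative HTS format: compounds meet 15 uM recombinant K18 P301L tau and Alexa 594-tau tracer in 100 mM sodium acetate pH 7; 20 uM heparin triggers fibrillization at 37 C over 6 hr; FP gives the signal.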
TRb SRC2 PPI = inhibitors of human thyroid hormone receptor beta-SRC2 interaction; P10828; TRbeta-SRC2 peptide binding, fluorescence polarization; receptor liganded with 1 µM T3; Potency, µM (top dose mostly 106 µM), for the others: at the top dose activity change, negative = inhibition, actives largely listed as inhibitors; hit rate 0.065% among 280,000; AID 1469;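 further: plate controls were bound peptide for no effect and peptide without receptor for full effect; nearly all actives have a fitted effect of over 50% in size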
Target sequence (P10828 whole entry, looked up): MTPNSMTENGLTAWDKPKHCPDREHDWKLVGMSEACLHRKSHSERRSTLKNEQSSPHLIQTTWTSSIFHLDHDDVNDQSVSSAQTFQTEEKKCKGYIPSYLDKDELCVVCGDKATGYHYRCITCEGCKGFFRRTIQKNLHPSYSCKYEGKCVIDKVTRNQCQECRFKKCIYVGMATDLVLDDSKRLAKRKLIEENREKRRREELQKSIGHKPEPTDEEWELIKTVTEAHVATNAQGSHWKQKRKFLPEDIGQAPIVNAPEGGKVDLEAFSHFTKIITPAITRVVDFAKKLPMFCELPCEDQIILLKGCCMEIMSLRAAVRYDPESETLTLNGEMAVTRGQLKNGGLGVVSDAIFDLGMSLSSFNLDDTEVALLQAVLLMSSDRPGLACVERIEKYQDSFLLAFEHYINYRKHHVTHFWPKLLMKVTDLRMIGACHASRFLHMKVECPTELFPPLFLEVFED
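Fluorescence polarization of 20 nM Texas Red SRC2 peptide with 0.6 uM human TRb ligand-binding domain, in Tris buffer with 1uM T3 and 5% DMSO. Incubated 5 hr ambient; normalized to unbound and bound controls.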
Tau fibril ThT = inhibitors of human tau fibril formation, thioflavin T binding; P10636; AID 1460; Potency, µM (top dose mostly 57.4 µM), for the others: at the top dose activity, negative = inhibition, hits mostly inhibitors; recombinant tau K18 P301L, heparin-induced fibrillization, ThT fluorescence; hit rate 2.1% among 270,000; further: nearly all actives have a fitted effect of over 55% in size
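Heparin-induced fibrillization of the P301L-mutant K18 repeat-domain fragment of human tau was followed by ThT binding in quantitative high-throughput format.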
Tau fluor cs = counter-screen for tau fibril formation inhibitors. AID 1463. tau K18 P301L Alexa594 fluorescence, heparin fibrillization. hit rate 0.93% among 280,000. Potency, µM (top dose mostly 57.7 µM), for the others: at the highest dose activity change, negative = decrease; further: nearly all actives have a fitted effect of over 55% in size
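Human tau K18 P301L (15 uM unlabeled, 0.24 uM Alexa 594-labeled) in 100 mM sodium acetate pH 7 with 20 uM heparin, 6 hr at 37 C. ThT 30 uM added, 1 hr ambient; Alexa 594 FP and total fluorescence read at 555/632 nm.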
TexasRed fluor = Texas Red fluorescence interference in TRb-SRC2 counter-screen; Potency, µM (highest dose often 106 µM), for the others: at the top dose fluorescence change, negative = quenching; TRb/SRC2 Texas Red total fluorescence interference; hit rate 0.29% among 280,000; active means well fitted curve in either direction with a large enough effect; inconclusive means small, poorly fitted or top-dose-only effect
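Flags fluorescent or light-absorbing compounds by total fluorescence, S + 2P, at 555 nm excitation and 632 nm emission. Mixture: 20 nM Texas Red SRC2 peptide, 0.6 uM human TRb LBD, 1 uM T3, 5% DMSO; compound exposure 5 h at ambient temperature.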
GoLoco inh red = blocks human Gai1 binding to RGS12 GoLoco peptide, red readout; hit rate 0.44% among 230,000; P63096; Gai1:RGS12 GoLoco peptide FP, rhodamine, 10 min; Potency, µM (doses to about 61.6 µM), inactives show at the top dose activity, negative = inhibition, actives largely listed as inhibitors; active means well fitted inhibition curve with a large enough effect, not every such curve was filed as active; inactive means no such curve, though single readings can be large or run the other way; further: nearly all actives have a fitted effect of over 30% in size
The depositor's hits bear a star; ? = inconclusive; . = no result given; [ ] = another dose, or the depositor's remark. The list is not random: actives were taken first. Their share in the collection is about 3.2%. Unless noted, the call rests on the fitted dose curve; in most records, active means well fitted curve in the direction sought with a large enough effect; inconclusive means small, poorly fitted or top-dose-only effect, or another doubt; inactive means no such curve, though single readings can be large; an effect the other way counts as inactive or inconclusive. Unless noted, on the % scale 0 is the no-effect control and ±100 the full control effect; potency means the concentration at half of the fitted maximal effect.

SMILES	Tau FP inhib	TRb SRC2 PPI	Tau fibril ThT	Tau fluor cs	TexasRed fluor	GoLoco inh red
COc1ccc(OC)c(-c2ccccc2/C=N/NS(=O)(=O)c2ccc(C)cc2)c1	-2.2%[11.6 µM]	6.5%[11.2 µM]	-16.0%[11.5 µM]	-16.6%[11.6 µM]	-0.8%[11.2 µM]	.
O=C(C1=C[C@@H]2[C@H]3C(=O)N(c4ccccc4)C(=O)[C@H]3[C@@H](C(=O)c3ccc(Cl)cc3)N2C=C1)c1ccccc1	?	8.0%	14.1µM*	?	0.7%	79.6%
O=C(O)/C=C\c1ccc(O)c(O)c1	.	1.3%[53 µM]	.	.	-4.9%[53 µM]	-34.6%[21.6 µM]
COc1ccc2[nH]cc(CCNc3ncncc3-c3ccoc3)c2c1	.	.	.	.	.	33.7%
Cc1ccc2sc(-c3ccc(N)cc3)nc2c1	4.2%	-9.4%	4.47µM*	?	-4.4%	.
N#Cc1cccc(-c2nc3cnc(N4CCOCC4)nc3n(C3CC3)c2=O)c1	.	.	.	.	.	3.16µM*
Cc1ccc(S(=O)(=O)ON2C(=O)c3ccccc3C2=O)c(C)c1	?	5.1%	17.8µM*	-20.8%	-3.8%	.
N#Cc1cccc(NC(=O)Cn2c3[n+](c4ccc(C(F)(F)F)cc42)CCCCC3)c1	3.8%	-1.4%	10.5%	4.8%	-1.1%	14.1µM*
COC(=O)c1c(Oc2ccc(OC)cc2)nnc(-c2ccccc2)c1-c1ccccc1	-5.5%	-7.5%	-14.0%	-26.5%	794µM*[quencher]	.
CC(C)n1c(=S)[nH]c2c1c(=O)[nH]c(=O)n2C	?	1.1%	?	-18.3%	0.4%	10µM*
CCC(=O)OCCc1ccccc1	.	5.7%[201 µM]	.	.	-2.1%[201 µM]	.
O=C(Nc1ccccc1F)c1nc(SCc2ccc(F)cc2)ncc1Cl	-16.1%	-8.8%	-6.4%	-22.7%	-0.2%	.
COc1cc2c(cc1CC=C(C)C)C(=O)C[C@@H](c1ccc(O)cc1)O2	.	2.6%	.	.	-1.2%	.
COc1ccc2[nH]cc(CCNc3nc(-c4ccoc4)nc4ccccc34)c2c1	?	7.0%	?	31.6µM*[quencher]	-1.8%	5.4%
COc1ccc(N=C2NC(=O)/C(=C\c3ccco3)S2)cc1	-5.7%	3.6%	10µM*	?	-27.9%	10.1%
CC(=O)Nc1ccc(N=Nc2c(C)[nH]n(C(N)=S)c2=O)cc1	-6.7%	1.4%	8.91µM*	-21.5%	-7.0%	4.6%
Cc1[nH][nH]c(=O)c1N=Nc1ccc(Cl)cc1	0.0%	-0.2%	8.91µM*	-15.4%	-6.4%	4.5%
FC(F)(F)c1ccccc1-c1nccc(-n2ccnc2)n1	.	.	.	.	.	-24.9%
O=C(O)c1ccc(N/N=C/c2ccc(-c3cccc(Cl)c3)o2)cc1	3.3%	-6.1%	.	20µM*[quencher]	-7.7%	9.9%
CCOc1cc(OCC)cc(C(=O)NC(=S)Nc2cccc(C(F)(F)F)c2)c1	-6.5%	.	-1.9%	-22.1%	.	3.2%
CCOC(=O)CN1C(=O)S/C(=C/c2ccc(O)c([N+](=O)[O-])c2)C1=O	?	-3.0%	?	-16.3%	-4.2%	0.0%
CCN1C(=O)C2(C(C#N)=C(N)Oc3c2c(C)nn3-c2ccccc2)c2ccccc21 (stereo unspecified)	?	-7.5%	15.8µM*	?	-4.5%	4.1%
CC(=O)N1/C(=C/c2ccc(N(C)C)cc2)C(=O)c2ccccc21	-12.3%	2.8%	10µM*	10µM*[quencher]	-1.8%	184.5%
C=C1CCN(C(C(=O)O)C(C)C)S(=O)(=O)c2ccccc21 (stereo unspecified)	.	5.4%	.	.	-1.4%	.
Brc1ccc(-c2ccc(/C=N/Nc3nc(N4CCOCC4)nc(N4CCOCC4)n3)o2)cc1	?	3.9%	-12.0%	-12.0%	0.2%	-0.9%
SMILES	Tau FP inhib	TRb SRC2 PPI	Tau fibril ThT	Tau fluor cs	TexasRed fluor	GoLoco inh red
CCCCCC(O)c1ccc([C@H]2CCC(=O)[C@@H]2CCCCCCC(=O)O)cc1 (stereo partly specified)	.	1.3%	.	.	-3.3%	.
O=C1c2ccccc2C(=O)N1Nc1ccccc1	-9.1%	5.4%	2.6%	-1.7%	-2.0%	-4.1%
CCCN(CCC)C(=O)c1cc([N+](=O)[O-])cc2c1-c1ccc([N+](=O)[O-])cc1C2=C(C#N)C#N	?	-0.8%	31.6µM*	?	-0.8%	5.8%
COC(=O)C/C=C1\c2ccc3c(c2[C@@H](OC)[C@@H]1C)OCO3	11.1%	8.7%	-10.7%	-6.4%	-1.5%	0.1%
O=C1CSC2=NCN(c3ccc4c(c3)OCO4)CN12	6.6%	-7.6%	?	-29.8%	-0.1%	5.2%
COc1ccc(C(c2c(C)[nH]n(C(N)=S)c2=O)C(C#N)C#N)cc1 (stereo unspecified)	?	-6.0%	?	-26.2%	-0.6%	-2.9%
Cc1noc(C)c1-c1ccc2ncnc(NCc3cccn3C)c2c1	.	3.7%	.	.	-2.5%	.
COc1ccc(NC(=O)CN2C(=O)CC(c3ccc(C)c(C)c3)=Nc3ccccc32)cc1OC	-0.7%	3.4%	?	25.1µM*[quencher]	-3.8%	.
CCC(NC(=O)Nc1cc(Cl)ccc1OC)c1c(-n2cccc2)sc2c1CCN(C)C2 (stereo unspecified)	?	3.3%	?	?	-4.5%	.
COc1ccc(C(=O)c2coc3c2C(=O)C(=O)c2ccccc2-3)cc1	?	-3.4%	2.82µM*	?	-2.7%	0.3%
CC(C(=O)O)N1C(=O)/C(=C/C=C/c2ccco2)SC1=S (stereo unspecified)	?	11.8%	8.91µM*	?	?	-6.7%
CCCCn1cc[n+](C)c1	.	-9.1%	.	.	-3.0%	.
O=C(O)Cc1sc(N/N=C\c2ccccc2)nc1-c1ccccc1	?	1.7%[53 µM]	10µM*	?	-2.1%[53 µM]	74.4%
Nc1[nH]nc2c1NN(c1ccc(Cl)cc1Cl)N2	?	-9.3%	3.55µM*	?	-6.4%	1.0%
O=C(Nc1nc2ccc(SC(F)F)cc2s1)c1ccc(NS(=O)(=O)c2ccc(F)c(F)c2)cc1	12.6µM*	14.0%	?	?	-1.9%	6.2%
CC(C)CC(=O)Nc1ccc2nc(SCC(=O)N3CCOCC3)sc2c1	-3.2%	-13.9%	2.2%	-6.6%	1259µM*[quencher]	.
CN(C)C(=O)n1nnnc1Cc1ccc(-c2ccccc2)cc1	4.6%	-1.1%	-11.2%	-8.2%	-1.3%	-12.5%
CCOC(=O)c1c(N)sc(-c2ccccc2)c1C	6.1%	-9.8%	25.1µM*	?	-6.3%	-1.3%
Oc1cc(O)c2c(c1)O[C@H](c1ccc(O)c(O)c1)[C@H](O)C2	.	-0.1%[53 µM]	.	.	-0.4%[53 µM]	-2.5%[21.6 µM]
CC(C)C(=O)Nc1cccc(NC(=S)NC(=O)c2ccc([N+](=O)[O-])cc2)c1	1.0%	1.8%	?	-18.1%	-3.4%	11.4%
